Compounds without any hit were thinned out: in the full panel of roughly 83,000, 20% have a hit.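 A percent growth of 40 corresponds to 60% growth inhibition; 0 means no net growth; -100 means all cells died. Active threshold: below 10.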 Values without a mark were called inactive. Activity calls are given as the source filed them.
What follows are compounds tested on SF-295 CNS (assay: NCI-60 one-dose screen, 48 h (100 = growth as untreated, 0 = no growth, -100 = all killed)). Settings: 10 µM unless noted.

Row | SMILES | growth
1 | CCCCN(CCCC)c1ccc(C(=N)c2ccc(N(CCCC)CCCC)cc2)cc1 | -83.5% (active)
2 | Clc1ccc(-c2nc3ccccc3s2)cc1Cl | 108%
3 | Cc1nc2c3c(ncn2n1)Oc1c(c(=O)[nH]c2ccccc12)C3c1ccc(Cl)cc1 (centres undefined) | 96.2%
4 | O=C(NNC(=S)Nc1ccccc1)c1cc2ccc1CCc1ccc(cc1)CC2 | 49.5%
5 | O=C(Nc1ccc2c(c1)OCCO2)C(=O)c1c[nH]c2ccccc12 | 23.8%
6 | COc1ccc2c(c1)C(c1cc(OC)c3c(c1)OCO3)C1=C(COC1=O)N2 (centres undefined) | 1.56% (active)
7 | S=c1[nH]nc(-c2cc3ccc2CCc2ccc(cc2)CC3)n1-c1ccccc1 | 91.7%
8 | COc1ccc2cc(-c3ccc(-c4ccc(C(=N)N)cc4)s3)ccc2c1 | 101%
9 | CCN(CC)CCC(CNc1c2ccc(Cl)cc2nc2ccc(OC)cc12)c1ccccc1 (centres undefined) | -33.2% (active)
10 | Cc1ccc(S(=O)(=O)C2=C3C(=C(c4ccccc4)c4ccccc43)CN(S(=O)(=O)c3ccc(C)cc3)C2)cc1 | 68.3%
11 | Cc1ccc(S(=O)(=O)NCCNc2nccc(-c3c(-c4cccc(N)c4)nc4sccn34)n2)cc1 | 95.6%
12 | CC(C)NCCCNC1=C(Cl)C(=O)c2ccccc2C1=O | 57.4%
13 | COc1cccc(CC(C)=C(c2ccc(OCCN(C)C)cc2)c2ccc(OCCN(C)C)cc2)c1 | 22.8%
14 | S=c1[nH]nc(-c2cc3ccc2CCc2ccc(cc2)CC3)n1C1CC1 | 93.8%
